Where “and” joins values, the source holds several entries; their conditions need not be identical. Equal values may be shown once. Screen size: about 5,500 compounds; about 2,000 (36%) were called active. About 18% were inconclusive and are not listed. Cut-off read from the data, not from the text of the source: active = normalized growth mostly below about 0.91 (no sharp cut-off); inconclusive = no clear call, values can overlap the other calls; inactive = mostly above about 0.92. The list shows a part of the results.
Assay: chemical genetic growth profiling, strain panel (AID 1159580);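 note: tested at 20 µM; growth read once vehicle control cultures reached saturation at 30 °C; 1 = growth at the plate median or of vehicle wells; lower values mean less growth of the strain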
Details: S. cerevisiae deletion strains, growth OD

## CC(C)=CCOc1c2occc2cc2ccc(=O)oc12
Locus YAL013W, strain DEP1, stronger effect = lower value
  normalized growth: 0.734 (active)
Locus YAL021C, strain ccr4, stronger effect = lower value
  normalized growth: 0.963 (inactive)
Locus YAL026C, strain drs2, stronger effect = lower value
  normalized growth: 0.874 (active)
Locus YAL030W, strain snc1, stronger effect = lower value
  normalized growth: 0.928 (active)
Locus YBL061C, strain skt5, stronger effect = lower value
  normalized growth: 0.892 (active)
Locus YBR009C, strain hhf1, stronger effect = lower value
  normalized growth: 0.851 (active)
Locus YBR021W, strain FUR4, stronger effect = lower value
  normalized growth: 0.74 (active)
Locus YBR023C, strain chs3, stronger effect = lower value
  normalized growth: 0.864 (active)
Locus YBR171W, strain sec66, stronger effect = lower value
  normalized growth: 0.865 (active)
Locus YBR229C, strain ROT2, stronger effect = lower value
  normalized growth: 0.896 (active)
Locus YBR231C, strain swc5, stronger effect = lower value
  normalized growth: 0.922 (inactive)
Locus YBR279W, strain paf1, stronger effect = lower value
  normalized growth: 0.921 (active)
Locus YCL011C, strain gbp2, stronger effect = lower value
  normalized growth: 0.849 (active)
Locus YCL016C, strain dcc1, stronger effect = lower value
  normalized growth: 0.859 (active)
Locus YCL029C, strain bik1, stronger effect = lower value
  normalized growth: 0.804 (active)
Locus YCL061C, strain MRC1, stronger effect = lower value
  normalized growth: 0.876 (active)
Locus YCL069W, strain vba3, stronger effect = lower value
  normalized growth: 0.912 (active)
Locus YCR088W, strain abp1, stronger effect = lower value
  normalized growth: 0.928 (inactive)
Locus YDL005C, strain med2, stronger effect = lower value
  normalized growth: 0.947 (inactive)
Locus YDL035C, strain GPR1, stronger effect = lower value
  normalized growth: 0.857 (active)
Locus YDL040C, strain nat1, stronger effect = lower value
  normalized growth: 0.934 (inactive)
Locus YDL074C, strain BRE1, stronger effect = lower value
  normalized growth: 0.606 (active)
Locus YDL101C, strain DUN1, stronger effect = lower value
  normalized growth: 0.559 (active)
Locus YDL185W, strain tfp1, stronger effect = lower value
  normalized growth: 0.875 (active)
Locus YDL192W, strain arf1, stronger effect = lower value
  normalized growth: 0.67 (active)
Locus YDR001C, strain nth1, stronger effect = lower value
  normalized growth: 0.899 (active)
Locus YDR069C, strain doa4, stronger effect = lower value
  normalized growth: 0.923 (inactive)
Locus YDR101C, strain arx1, stronger effect = lower value
  normalized growth: 0.808 (active)
Locus YDR137W, strain rgp1, stronger effect = lower value
  normalized growth: 0.729 (active)
Locus YDR150W, strain NUM1, stronger effect = lower value
  normalized growth: 0.899 (active)
Locus YDR159W, strain sac3, stronger effect = lower value
  normalized growth: 0.944 (inactive)
Locus YDR162C, strain NBP2, stronger effect = lower value
  normalized growth: 0.507 (active)
Locus YDR195W, strain ref2
  normalized growth: 1.07 (inactive)
Locus YDR297W, strain sur2, stronger effect = lower value
  normalized growth: 0.926 (inactive)
Locus YDR318W, strain mcm21, stronger effect = lower value
  normalized growth: 0.649 (active)
Locus YDR334W, strain swr1, stronger effect = lower value
  normalized growth: 0.892 (active)
Locus YDR335W, strain msn5, stronger effect = lower value
  normalized growth: 0.942 (inactive)
Locus YDR388W, stronger effect = lower value
  normalized growth: 0.837 (active)
Locus YDR392W, strain spt3, stronger effect = lower value
  normalized growth: 0.353 (active)
Locus YDR502C, strain sam2, stronger effect = lower value
  normalized growth: 0.736 (active)
Locus YEL003W, strain gim4, stronger effect = lower value
  normalized growth: 0.929 (inactive)
Locus YEL037C, strain rad23, stronger effect = lower value
  normalized growth: 0.937 (inactive)
Locus YEL061C, strain CIN8 (second series), stronger effect = lower value
  normalized growth: 0.929 (inactive)
Locus YER015W, strain faa2, stronger effect = lower value
  normalized growth: 0.935 (inactive)
Locus YER016W, strain bim1, stronger effect = lower value
  normalized growth: 0.927 (inactive)
Locus YER110C, stronger effect = lower value
  normalized growth: 0.728 (active)
Locus YER111C, strain swi4, stronger effect = lower value
  normalized growth: 0.929 (inactive)
Locus YER155C, strain BEM2 (second series), stronger effect = lower value
  normalized growth: 0.509 (active)
Locus YER155C, strain BEM2, stronger effect = lower value
  normalized growth: 0.575 (active)
Locus YER167W, strain BCK2, stronger effect = lower value
  normalized growth: 0.722 (active)
Locus YFR010W, strain ubp6, stronger effect = lower value
  normalized growth: 0.938 (inactive)
Locus YGL078C, strain dbp3, stronger effect = lower value
  normalized growth: 0.92 (active)
Locus YGL086W, strain mad1, stronger effect = lower value
  normalized growth: 0.678 (active)
Locus YGL167C, strain pmr1, stronger effect = lower value
  normalized growth: 0.887 (active)
Locus YGL173C, strain kem1, stronger effect = lower value
  normalized growth: 0.885 (active)
Locus YGL227W, strain vid30, stronger effect = lower value
  normalized growth: 0.918 (inactive)
Locus YGL240W, strain doc1, stronger effect = lower value
  normalized growth: 0.741 (active)
Locus YGL248W, strain PDE1, stronger effect = lower value
  normalized growth: 0.672 (active)
Locus YGL253W, strain hxk2, stronger effect = lower value
  normalized growth: 0.807 (active)
Locus YGR135W, strain pre9, stronger effect = lower value
  normalized growth: 0.666 (active)
Locus YGR252W, strain gcn5, stronger effect = lower value
  normalized growth: 0.519 (active)
Locus YHR013C, strain ard1, stronger effect = lower value
  normalized growth: 0.87 (inactive)
Locus YHR027C, strain rpn1, stronger effect = lower value
  normalized growth: 0.954 (inactive)
Locus YHR030C, strain SLT2, stronger effect = lower value
  normalized growth: 0.978 (inactive)
Locus YHR079C, strain IRE1 (second series), stronger effect = lower value
  normalized growth: 0.856 (active)
Locus YHR079C, strain IRE1, stronger effect = lower value
  normalized growth: 0.975 (inactive)
Locus YHR094C, strain hxt1, stronger effect = lower value
  normalized growth: 0.821 (active)
Locus YHR129C, strain ARP1, stronger effect = lower value
  normalized growth: 0.652 (active)
Locus YHR142W, strain chs7, stronger effect = lower value
  normalized growth: 0.679 (active)
Locus YHR200W, strain rpn10, stronger effect = lower value
  normalized growth: 0.822 (active)
Locus YIL066C, strain RNR3, stronger effect = lower value
  normalized growth: 0.697 (active)
Locus YIL073C, strain SPO22, stronger effect = lower value
  normalized growth: 0.792 (inactive)
Locus YIL125W, strain kgd1, stronger effect = lower value
  normalized growth: 0.895 (active)
Locus YIR030C, strain dcg1, stronger effect = lower value
  normalized growth: 0.842 (active)
Locus YJL092W, strain hpr5, stronger effect = lower value
  normalized growth: 0.9 (active)
Locus YJL095W, strain BCK1 (second series), stronger effect = lower value
  normalized growth: 0.898 (active)
Locus YJL095W, strain BCK1, stronger effect = lower value
  normalized growth: 0.297 (active) and 0.984 (inactive)
Locus YJL115W, strain asf1, stronger effect = lower value
  normalized growth: 0.922 (inactive)
Locus YJL129C, strain trk1, stronger effect = lower value
  normalized growth: 0.774 (active)
Locus YJL134W, strain LCB3, stronger effect = lower value
  normalized growth: 0.895 (active)
Locus YJL154C, strain vps35, stronger effect = lower value
  normalized growth: 0.935 (inactive)
Locus YJL164C, strain tpk1, stronger effect = lower value
  normalized growth: 0.859 (active)
Locus YJL166W, strain qcr8, stronger effect = lower value
  normalized growth: 0.895 (active)
Locus YJL168C, strain set2, stronger effect = lower value
  normalized growth: 0.875 (active)
Locus YJL187C, strain SWE1 (second series), stronger effect = lower value
  normalized growth: 0.739 (active)
Locus YJL187C, strain SWE1, stronger effect = lower value
  normalized growth: 0.929 (inactive)
Locus YJR043C, strain POL32, stronger effect = lower value
  normalized growth: 0.742 (active)
